Only some compounds are listed: those with a hit (about 11% of all), similar ones and a draw of the others.
G9a block – G9a (human) methyltransferase inhibition; Q96KQ7; G9a H3K9 monomethylation, AlphaScreen, 2 h; Potency, µM (series often up to 102 µM), most hits filed as inhibitors; 350,000 compounds, 8.8% hits; AID 504332; also: nearly all actives have a fitted effect of over 75% in size
Target sequence (Q96KQ7 913-1193 limits assumed): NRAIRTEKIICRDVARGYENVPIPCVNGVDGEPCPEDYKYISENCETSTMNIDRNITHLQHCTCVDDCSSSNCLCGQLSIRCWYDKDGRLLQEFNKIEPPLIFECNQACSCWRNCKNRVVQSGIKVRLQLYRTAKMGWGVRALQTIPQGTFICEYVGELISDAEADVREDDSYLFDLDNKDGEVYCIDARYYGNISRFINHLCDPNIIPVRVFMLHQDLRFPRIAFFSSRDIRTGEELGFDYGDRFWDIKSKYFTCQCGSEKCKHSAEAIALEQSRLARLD
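Chemiluminescent proximity detection of H3K9 monomethylation, read after 10 min bead incubation in the dark. Reaction: 20 nM G9a, 500 nM biotin-H3K9 peptide, 20 uM SAM cofactor, 2 h, room temperature, following 15 min enzyme-compound preincubation.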
Tau fibril FP – blocks human tau fibril formation measured by polarization; P10636; K18 P301L tau heparin fibrillization, Alexa594 FP, 6 h; Potency, µM (highest dose often 57.7 µM), most hits filed as inhibitors; 280,000 compounds, 0.39% hits; AID 1468; also: nearly all actives have a fitted effect of over 55% in size
Target sequence (P10636 561-689 P618L limits assumed): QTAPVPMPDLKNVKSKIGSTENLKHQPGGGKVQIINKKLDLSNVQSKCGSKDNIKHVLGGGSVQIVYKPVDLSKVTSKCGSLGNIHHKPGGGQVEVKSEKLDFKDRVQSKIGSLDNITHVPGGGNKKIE
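Human tau K18 […] P301L fragment, 15 uM unlabeled plus 0.24 uM Alexa 594-labeled tau (final), with compound and 20 uM heparin in 100 mM sodium acetate pH 7; 6 hr at 37 C, then Alexa 594 FP read.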
Tau fibril ThT – blocks human tau fibril formation measured by thioflavin T; recombinant tau K18 P301L, heparin-induced fibrillization, ThT fluorescence; Potency, µM (doses to about 57.4 µM), usual class: inhibitors; 270,000 compounds, 2.1% hits; AID 1460; also: nearly all actives have a fitted effect of over 55% in size
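K18 P301L tau (15 uM + 0.24 uM Alexa 594-tagged), heparin 20 uM, NaOAc pH 7, 6 h 37 C; ThT 30 uM, 1 h RT, ex 450/em 510 nm.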
Tau fluor cs – counter-screen for tau fibril formation inhibitors; AID 1463; 280,000 compounds, 0.93% hits; Potency, µM (doses to about 57.7 µM); tau K18 P301L Alexa594 fluorescence, heparin fibrillization; also: nearly all actives have a fitted effect of over 55% in size
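Human tau K18 P301L (15 uM unlabeled, 0.24 uM Alexa 594-labeled) in 100 mM sodium acetate pH 7 with 20 uM heparin, 6 hr at 37 C. ThT 30 uM added, 1 hr ambient; Alexa 594 FP and total fluorescence read at 555/632 nm.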
FBPA coupling cs – counter-screen for Giardia aldolase inhibitors: coupling enzyme system | coupling enzyme system counterscreen, AmpLite Red fluorescence | activity change, negative = inhibition, % at 58.2 µM, hits read low | 290,000 compounds, 0.67% hits | AID 2472; in the data active = activity change below about -30%
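Counterscreen lacking aldolase: glyceraldehyde-3-phosphate coupling-enzyme reagent preincubated 10 min at RT with compound (at 57.5 uM final), then substrate/coupling system with AmpLite Red added; fluorescence read at 525/598 nm after 20 min RT.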
Sfp PPTase inh – Sfp phosphopantetheinyl transferase inhibition; Q9F4F7; Biochemical Sfp PPTase activity, qHTS; Potency, µM, most hits filed as inhibitors; 310,000 compounds, 3.5% hits; AID 1490;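 also: the enzyme is Sfp with the accession as filed and its product quenches rhodamine fluorescence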
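After 15 min at room temperature with compound, 15 nM Sfp received 5 uM rhodamine-CoA plus 12.5 uM BHQ-2-ybbR (50 mM Hepes pH 7.6, 10 mM MgCl2). Rate came from the fluorescence difference over 30 min, ex 525/em 598 nm.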
Hits are given with their value; 0 = inactive; ? = inconclusive; - = not tested or not shown; ! = a repeat was not active; [ ] = remark or other dose. Unless noted, calls follow the shape of the dose curve; as a rule, active = well fitted curve in the direction sought with a large enough effect; inconclusive = small, poorly fitted or top-dose-only effect, or another doubt; inactive = no such curve, though single readings can be large; an effect the other way counts as inactive or inconclusive.

SMILES | G9a block | Tau fibril FP | Tau fibril ThT | Tau fluor cs | FBPA coupling cs | Sfp PPTase inh
CCOC(=O)c1ccc(N2C(=O)c3n[nH]c(-c4ccco4)c3C2c2ccc(C)cc2)cc1 (centres undefined) | 11µM | ? | 0 | ? | - | -
CCCCCCCCCCOC(=O)Cn1c(COc2cccc(C)c2)[n+](C)c2ccccc21 | 0[0.501 µM] | - | - | - | 0 | 56.2µM
C[C@@H]1O[C@@H](OC2O[C@@H](COc3cc(O)c4c(=O)cc(-c5ccc(O)cc5)oc4c3)[C@@H](O)[C@@H](O)[C@@H]2O)[C@H](O)[C@H](O)[C@H]1O (some centres undefined) | - | - | - | - | 0 | 0
COc1ccc(-n2ccnc2SCC(=O)Nc2cccc(OC)c2)cc1 | 0 | 0 | 0 | 0 | - | -
CCOC(=O)N1CCC(NC(=O)CC2C(=O)NCCN2Cc2ccccc2F)CC1 (centres undefined) | 0 | - | - | - | - | 0
CCOCCCn1c(=S)[nH]c2ncccc2c1=O | 56µM | 0 | 0 | 0 | 0 | ?
Cc1cc(NC(=O)Cc2ccc(Br)cc2)no1 | 0 | - | - | - | 0 | 0
COc1ccc(CCNC(=O)C(NS(=O)(=O)c2ccc3c(c2)CCN3C(C)=O)C(C)C)cc1OC (centres undefined) | 40µM | 0 | 0 | 0 | 0 | 0
COc1ccc(CN2CCC(N3CC(C)OC(C)C3)CC2)c(OC)c1OC (centres undefined) | - | - | - | - | 0 | 56µM
CCOc1ccc(CNS(=O)(=O)c2ccc3[nH]c4c(c3c2)CCCC4)cc1OC | ? | 0 | 0 | ? | - | -
CN(C)CCN1C(=O)C(=O)/C(=C(/O)c2ccc(F)cc2)C1c1ccccc1F (centres undefined) | 79µM | 0 | 0 | 0 | 0 | 0
COc1cc(/C=C2\SC(=S)N(CCC(=O)N3CCCCC3)C2=O)cc(OC)c1OC | ? | - | - | - | 0 | 0
CC(=O)c1ccc2c(c1)N(CCCN1CCN(CCO)CC1)c1ccccc1S2 | ? | - | - | - | - | 0
C=CC[C@H]1CC(Cc2ccccc2)=C[C@H](CC=C)N1 | 45µM | 0 | 0 | 0 | 0 | 0
CSc1ccccc1OCc1cc(C(=O)N2CCN(c3ncccn3)CC2)no1 | 56.2µM | - | - | - | - | ?
Cc1cc(N)ccc1N=Nc1c(C)n(C)n(-c2ccccc2)c1=O | 0 | 0 | ? | 0 | 0 | 0
N#C[C@@H]1[C@@H]2C(=O)N(c3ccc4c(c3)OCCO4)C(=O)[C@@H]2C2c3ccccc3C=CN21 (some centres undefined) | 7.9µM | 0 | ? | 0 | -34 | 0
O=C(N/N=C/C(Br)=C\c1ccccc1)c1n[nH]c2c1CCC2 | ? | 0 | ? | 0 | 0 | 28µM
CCOC(=O)N1CCN(C(=O)c2c(N)no[n+]2[O-])CC1 | ? | ? | 25.1µM | 0 | 0 | 0
Cc1cc(C)c2nc(-c3ccccn3)cc(C(=O)NCc3ccc(S(N)(=O)=O)cc3)c2c1 | 0 | 0 | 0 | 0 | 0 | 0
Cc1cc(C)c(C)c(OCC(=O)Nc2ccc(S(=O)(=O)Nc3nc(C)cc(C)n3)cc2)c1 | 14.1µM | 0 | ? | 0 | - | -
Cc1ccccc1/C=N/Nc1ccc(Cl)nn1 | 10µM | 0 | 0 | 0 | 0 | 0
O=C(CCc1ccccc1)NC1(Cc2ccccc2)CCN(CCCc2ccccc2)C1=O (centres undefined) | 0[0.501 µM] | - | - | - | - | -
O=C(NC1CCCCCC1)C1c2ccccc2C(=O)N1Cc1ccccc1Cl (centres undefined) | 0 | 0 | 0 | 0 | - | -
S=c1[nH]nc(Cc2n[nH]c(=S)n2-c2ccccc2)n1-c1ccccc1 | 10µM | - | - | - | 0 | ?
SMILES | G9a block | Tau fibril FP | Tau fibril ThT | Tau fluor cs | FBPA coupling cs | Sfp PPTase inh
O=C(Cn1c2ccc(F)cc2c2nc3n(c(=O)c21)CCS3)NCC1CCCO1 (centres undefined) | 0[12.7 µM] | - | - | - | 0 | 0
COC(=O)C/C=C/[C@@H](C)[C@H](OC)c1c(Br)ccc2c1OCO2 | - | 0 | 0 | 0 | 0 | 0
O=C(Nc1ccc(Br)cc1)C1C2C=CC3(O2)C1C(=O)N(CCN1CCCCC1)C3C(=O)NC1CCCCC1 (centres undefined) | 50µM | - | - | - | 0 | 0
COC(=O)C1=C(C)N(C)C(=O)NC1c1cc2c(cc1Br)OCO2 (centres undefined) | - | - | - | - | 0 | 0
Oc1ccccc1/C=N/Nc1nn[nH]n1 | 39.8µM | 0 | 0 | 0 | 0 | 0
COc1ccc(/C=C2/SC(=O)N(CCC(=O)Nc3ccccc3C(=O)O)C2=S)cc1 | ? | - | - | - | 0 | 0
COc1ccc(N(CC(=O)N2CCc3ccccc3C2)S(C)(=O)=O)cc1Cl | 50µM | - | - | - | 0 | 0
OC(CN1CCN(c2ccccc2F)CC1)c1ccc(F)cc1 (centres undefined) | 0 | - | - | - | 0 | 0
Cc1ccc(S(=O)(=O)NC(Cc2ccccc2)C(=O)O)cc1C (centres undefined) | 0 | - | - | - | 0 | 0
Cc1cccc(C(=O)Nc2cccc3c2CCCC3)c1 | - | - | - | - | 0 | 0
CCc1ccccc1NC(=O)CN(C1CCCCC1)S(C)(=O)=O | 0[0.501 µM] | - | - | - | 0 | 0
O=C(CN1CCN(C(=O)c2ccco2)CC1)Nc1ccc2c(c1)OCCO2 | 50µM | 0 | 0 | 0 | 0 | 0
Cc1ccc(/C=C2/C(=O)N(c3ccccc3)C(=S)N2C)o1 | 8.9µM | ? | ? | 0 | 0 | 5µM
COc1ccc(/C=N/n2c(C3CCCCC3)n[nH]c2=S)c(OC)c1 | 14.1µM | - | - | - | 0 | 0
O=C(Nc1cccc(C(=O)N2CCCc3ccccc32)c1)c1ccccc1 | 0[0.501 µM] | - | - | - | 0 | 0
COc1ccccc1S(=O)Cc1ccc(C(=O)NCCc2ccc(Cl)cc2)o1 (centres undefined) | 40µM | 0 | 0 | 0 | 0 | 0
Cc1cccc(-c2nsc(SCC(=O)NCC3CCCO3)n2)c1 (centres undefined) | 18µM | 0 | 0 | 0 | 0 | ?
S=c1[nH]nc(Cc2ccccc2)n1-c1ccccc1 | 8.91µM | 0 | 0 | 0 | 0 | 0
O=C(CSc1nnc([C@@H]2CCCN2)o1)c1ccc(Cl)cc1 | 40µM | 0 | ? | 0 | 0 | 0
O=C(CNC(=O)c1ccc(Cl)cc1)Nc1ccc(S(=O)(=O)Nc2ncccn2)cc1 | 22µM | 0 | 0 | 0 | 0 | 0
COc1cc(C(c2c(O)cc(C)[nH]c2=O)c2c(O)cc(C)[nH]c2=O)ccc1O | 0 | - | - | - | 0 | 0
Cc1cnc(C(=O)OCC(=O)c2cccc3ccccc23)cn1 | 45µM | - | - | - | - | -
COC(=O)CCC(=O)OC1(C)C(=O)C=C2C=C(C3CC3)N(Cc3ccc4c(c3)OCO4)C=C2C1=O (centres undefined) | 0[12.7 µM] | 0[11.6 µM] | ? | 0[11.6 µM] | -39 | 0
CC(C)OCCCn1c(=O)c2ccccc2n2c(-c3ccc(F)c(F)c3)nnc12 | ? | 0 | 0 | 0 | - | -
CCOc1ccc(-c2nc(C)c(C(C)=O)n2O)cc1 | ? | 0 | ? | 0 | 0 | 18µM
CCOC(=O)C1=C(CS(=O)(=O)c2ccc(C)cc2)NC(=O)NC1c1ccc(C(C)C)cc1 (centres undefined) | 0 | 0 | 0 | 0 | - | -

From PubChem
